# DT40 TDP1 CPT – DT40-hTDP1 cell growth loss with CPT. chicken DT40 Tdp1-/-;hTDP1 cells + 20 nM CPT, ATP luminescence, 48 h. Potency, µM (titrated, usually from 46.2 µM), inactives show at the top dose activity change, negative = growth inhibition, actives largely listed as inhibitors. 420,000 tested, 12% active. AID 686979; note: nearly all actives have a fitted effect of over 55% in size
#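 Chicken DT40 Tdp1-/- cells stably complemented with human TDP1 were seeded at 400 cells/well in medium containing 20 nM camptothecin, exposed to pin-transferred compounds, and grown at 37 °C for at least 48 hr. Viability was read as ATP luminescence.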
# PLK1 PBD block – blocks phosphopeptide binding to human PLK1 polo-box domain; Potency, µM, for the others: max response, negative = inhibition, actives largely listed as inhibitors; AID 720504; 360,000 tested, 2.8% active; P53350; Plk1 PBD binding of FITC phosphopeptide, fluorescence polarization; note: series mostly up to about 57 µM; nearly all actives have a fitted effect of over 65% in size
# TDP1 inh – TDP1 (human) enzyme inhibition | Q9NUW8 | recombinant TDP1, AlphaScreen DNA substrate cleavage | Potency, µM (doses to about 130 µM), inactives show at the top dose activity change, negative = inhibition, actives largely listed as inhibitors | 350,000 tested, 0.28% active; note: nearly all actives have a fitted effect of over 40% in size
# Target sequence (Q9NUW8 whole entry, looked up): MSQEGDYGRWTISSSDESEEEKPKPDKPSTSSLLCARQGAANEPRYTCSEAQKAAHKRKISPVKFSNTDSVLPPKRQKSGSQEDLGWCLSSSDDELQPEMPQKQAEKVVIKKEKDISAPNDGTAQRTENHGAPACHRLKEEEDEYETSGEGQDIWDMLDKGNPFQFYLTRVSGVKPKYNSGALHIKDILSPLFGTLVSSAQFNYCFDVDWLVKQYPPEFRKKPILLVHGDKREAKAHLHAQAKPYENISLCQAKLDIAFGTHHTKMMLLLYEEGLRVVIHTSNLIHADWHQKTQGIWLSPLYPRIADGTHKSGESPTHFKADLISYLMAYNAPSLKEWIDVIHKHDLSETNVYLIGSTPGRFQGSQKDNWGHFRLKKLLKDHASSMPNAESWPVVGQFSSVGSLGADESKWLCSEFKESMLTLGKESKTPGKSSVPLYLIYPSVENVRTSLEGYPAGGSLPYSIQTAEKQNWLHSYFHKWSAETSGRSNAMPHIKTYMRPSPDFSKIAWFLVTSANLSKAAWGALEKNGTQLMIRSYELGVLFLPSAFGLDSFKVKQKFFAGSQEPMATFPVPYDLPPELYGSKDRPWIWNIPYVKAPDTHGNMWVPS
#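 Signal: AlphaScreen proximity between streptavidin donor and anti-FITC acceptor beads on intact substrate. Reaction: Tdp1 1 nM, substrate 15 nM final, 5 min RT after 15 min compound preincubation.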
# VDR inhibitor – vitamin D3 receptor (human) inhibition; Potency, µM, for the others: max response, negative = inhibition, usual class: inhibitors; VDR-SRC2-3 peptide fluorescence polarization, 2 h; 400,000 tested, 0.93% active; P11473
#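 Two reagent solutions held at 4 deg C in the dark were dispensed, compounds pinned at 23 nl, and the mixture incubated 2 h at room temperature. Read-out: fluorescence polarization of VDR–SRC2-3 peptide binding.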
# GCN5L2 inh – GCN5L2 (KAT2A) acetyltransferase inhibition; Potency, µM (titrated, usually from 58.9 µM), inactives show at the highest dose activity change, negative = inhibition, usual class: inhibitors; 390,000 tested, 0.21% active; Q92830; GCN5L2 HAT assay, ThioGlo1 CoA-SH fluorescence
#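 Enzyme at 20nM final was mixed with library compounds for 15 min at room temperature. Peptide H3(1-25) at 75uM, acetyl-CoA at 70uM and ThioGlo1 at 50uM were then added. Plates were read immediately and after 20 min (Ex340nm/Em540nm).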
# TDP1 cell noCPT – qHTS for Inhibitors of human tyrosyl-DNA phosphodiesterase 1 (TDP1): qHTS in cells in absence of CPT; 420,000 tested, 15% active; AID 686978, 2013; Potency, µM (series often up to 46.2 µM), for the others: top-dose activity change, negative = growth inhibition, most hits filed as inhibitors; DT40 Tdp1-/- hTDP1 cells, no CPT, ATP luminescence, 48 h; note: nearly all actives have a fitted effect of over 55% in size
#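 No-CPT arm: Tdp1-/-;hTDP1 DT40 cells (400/well) plus compounds, incubated ≥48 hr at 37 °C. Readout CellTiter-Glo luminescence.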
# * hit, by the source's call; ? = inconclusive; . = no result given; [ ] = another dose, or the depositor's remark. Hits are enriched below; roughly 18% of the tested compounds scored in any of these assays. Calls come from the whole dose curve; as a rule, active = well fitted curve in the direction sought with a large enough effect; inconclusive = small, poorly fitted or top-dose-only effect, or another doubt; inactive = no such curve, though single readings can be large; an effect the other way counts as inactive or inconclusive. % is set by controls: 0 for no effect and ±100 for the full control effect; potency is the fitted concentration of half-maximal effect.
SMILES,DT40 TDP1 CPT,PLK1 PBD block,TDP1 inh,VDR inhibitor,GCN5L2 inh,TDP1 cell noCPT
C=CCn1c(CNC(=O)c2ccccc2F)nnc1SCc1nc2ccccc2c(=O)[nH]1,0.5%,-0.7%,8.1%,-19.7%,-5.7%,-1.5%
CCCN1CCN(c2ncnc3sc(C(=O)Nc4cccc(Cl)c4C)c(C)c23)CC1,?,.,-3.8%,11.0%,-2.4%,20.6µM*
CCOc1ccc(-c2cc(C(F)(F)F)c(C#N)c(SCC(=O)Nc3ccccc3)n2)cc1,?,.,0.0%,-3.3%,2.4%,?
COC(=O)[C@H]1C[C@@]2(O)CN(S(=O)(=O)c3ccc(C)cc3)C[C@@]2(OC(=O)NCc2ccccc2)C[C@H]1C(=O)OC,?,-12.5%,.,.,.,?
CCNc1ccccc(C(=O)/C=C/c2ccc3c(c2)OCO3)c1=O,8.2µM*,23.8µM*,-2.8%,?,-14.0%,16.4µM*
O=C(NCCOc1ccccc1)c1ccc2c(c1)S(=O)(=O)c1cc(Cl)ccc1C2=O,?,-5.4%,3.8%,4.1%,-4.2%,?
CCCCCCCNC(=O)C1(CC2CC(c3ccccc3)=NO2)CCNCC1 (stereo not given),?,-4.9%,.,-12.9%,-12.7%,16.4µM*
CC12CCC(C(=O)N(CC(O)CN3CCCCC3)C1=O)C2(C)C (stereo not given),5.5%,-6.1%,-3.2%,-4.2%,0.5%,-12.5%
CCc1ccc2nc(N=C(N)N)nc(C)c2c1,10.3µM*,-4.2%,2.5%,10.7%,-3.6%,7.31µM*
CCN(C(=O)COC(=O)c1ccccc1NCCO)c1cccc2ccccc12,-28.7%,-12.5%,.,-8.2%,-5.9%,18.4µM*
CCc1nn(C(CC)C(=O)NCc2ccc(OC)c(OC)c2)c(=O)c2cc3oc(C)cc3n12 (stereo not given),16.4µM*,.,2.5%,9.4%,-6.1%,9.2µM*
N#Cc1ccc(C(=O)NNC(=O)c2cccc(S(=O)(=O)N3CCOCC3)c2)cc1,0.6%,-9.0%,-4.9%,-10.8%,-0.5%,-2.7%
O=C(NC1CCCCC1)C1c2ccccc2OCC(=O)N1CCc1c[nH]c2ccccc12 (stereo not given),-21.9%,-8.8%,.,.,.,25.9µM*
CCOC(=O)N1C(=O)[C@](c2ccc(Cl)cc2)(C(C)C)N1C(=O)OCC,18.4µM*,?,.,-24.2%,-5.5%,14.6µM*
CCCCN(C(=O)C1CC(=O)N(c2ccc3c(c2)OCCO3)C1)c1c(N)n(CC(C)C)c(=O)[nH]c1=O (stereo not given),-4.9%,-7.3%,-0.2%,9.4%,-1.0%,?
CCCNC(=O)C1(CC2CC(c3ccccc3)=NO2)CCN(C(=O)c2ccccc2)CC1 (stereo not given),6.1%,-6.1%,0.5%,-8.8%,0.7%,5.1%
Cc1ccccc1NC(=S)N/N=C/C(C)c1ccccc1 (stereo not given),10.3µM*,-20.0%,2.7%,-7.8%,-7.2%,13µM*
CC(C)(C)c1ccc(C(=O)NCC(c2cccs2)S(=O)(=O)c2ccccc2)cc1 (stereo not given),16.4µM*,.,0.0%,8.5%,-3.2%,14.6µM*
N#Cc1nc(-c2ccc(Cl)cc2)oc1NCC1CCCO1 (stereo not given),-2.8%,-10.2%,-3.1%,0.6%,-4.0%,-1.3%
O=C(Nc1nc2ccccc2n1CCN1CCOCC1)c1cn(-c2ccccc2)nc1-c1ccccc1,18.4µM*,0.2%,12.3%,-1.2%,-10.4%,18.4µM*
COc1ccc(S(=O)(=O)N2CCOCC2)cc1NC(=O)COc1ccc(C(C)=O)cc1OC,-15.2%,0.3%,1.0%,-7.5%,-2.0%,?
Cn1cc(S(=O)(=O)c2ccccc2)n(C)c1=O,12.2%,-5.8%,2.7%,-18.7%,3.4%,-2.8%
CCC1=NN(C(=O)c2ccc(Br)cc2)C(O)(c2ccccc2)C1 (stereo not given),5.8µM*,-1.2%,2.6%,-10.9%,-4.7%,6.51µM*
C#C[C@]1(OC(C)=O)CCC2C3CCC4=CC(=O)CC[C@@H]4C3CC[C@@]21C (stereo not given in full),?,-17.8%,.,-16.7%,-6.2%,23.1µM*
COc1cc(C(=O)NC(CCSC)C(=O)Nc2ccc(N3CCOCC3)cc2)cc(OC)c1OC (stereo not given),5.2%,-11.9%,.,.,.,1.9%
SMILES,DT40 TDP1 CPT,PLK1 PBD block,TDP1 inh,VDR inhibitor,GCN5L2 inh,TDP1 cell noCPT
CN(C(=O)c1cccc(NC(=O)Cc2ccc(NC(=O)C3CCN(C(=O)C4CCC4)CC3)cc2)c1)C1CCCCC1,?,-13.7%,.,-6.5%,.,?
CCOC(=O)C1=NN(C(=O)c2ccccc2)C(O)(c2ccc(C)cc2)C1 (stereo not given),?,-19.7%,7.8%,-17.5%,-3.7%,25.9µM*
CN(C)c1ccc(/C=C/C(=O)c2ccc3c(c2)OCO3)cc1,23.1µM*,32.3%,-1.8%,-7.3%,-2.7%,16.4µM*
COc1ccccc1CCNC(=O)CNC(=O)c1ccc2ccccc2c1,?,-8.4%,1.0%,-24.7%,-5.3%,?
CCOC(=O)COn1c(-n2nc(C)cc2C)nc2ccccc2c1=O,?,-11.3%,.,-6.5%,2.0%,25.9µM*
Cn1nc(C(C)(C)C)cc1C(=O)N1CCCCC1c1cc(C(=O)Nc2ccc3c(c2)OCO3)no1 (stereo not given),18.4µM*,-7.4%,.,.,.,4.61µM*
CCC(=O)N1c2ccc(S(=O)(=O)CCC(=O)N3CCN(c4ccccc4F)CC3)cc2CC1C (stereo not given),?,-7.0%,.,-10.8%,-14.1%,16.4µM*
COc1cc2c(NC3CCN(C)CC3)nc(N3CCCN(C)CC3)nc2cc1OCC1CCNCC1,-3.5%,.,.,.,.,-14.4%
CC(=O)N1CCN(C(=S)Nc2ccc(SC(F)F)cc2)CC1,-24.2%,21.2µM*,-2.7%,-5.5%,2.2%,-22.9%
O=C(Nc1cccc(Cl)c1N1CCOCC1)c1ccc([N+](=O)[O-])o1,?,1.2%,1.9%,-16.7%,2.7%,?

# Compound activity: PubChem, National Center for Advancing Translational Sciences (NCATS)
